Consider 113 molecules from PubChem BioAssay AID488969 (Vanderbilt High Throughput Screening Facility, 2010).

In all, about 110,000 compounds were measured (“z-score”: median about -0.1, highest 2% from about 2 on). This excerpt belongs to a sample that is enriched for the highest values. Calls of active or inactive are those of the source.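 The calls were made as follows: active = z-score in the third read window above 3 or below -3; inactive = the rest.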

Sequence of Metabotropic glutamate receptor 8 (Rattus norvegicus) (P70579 whole entry, looked up): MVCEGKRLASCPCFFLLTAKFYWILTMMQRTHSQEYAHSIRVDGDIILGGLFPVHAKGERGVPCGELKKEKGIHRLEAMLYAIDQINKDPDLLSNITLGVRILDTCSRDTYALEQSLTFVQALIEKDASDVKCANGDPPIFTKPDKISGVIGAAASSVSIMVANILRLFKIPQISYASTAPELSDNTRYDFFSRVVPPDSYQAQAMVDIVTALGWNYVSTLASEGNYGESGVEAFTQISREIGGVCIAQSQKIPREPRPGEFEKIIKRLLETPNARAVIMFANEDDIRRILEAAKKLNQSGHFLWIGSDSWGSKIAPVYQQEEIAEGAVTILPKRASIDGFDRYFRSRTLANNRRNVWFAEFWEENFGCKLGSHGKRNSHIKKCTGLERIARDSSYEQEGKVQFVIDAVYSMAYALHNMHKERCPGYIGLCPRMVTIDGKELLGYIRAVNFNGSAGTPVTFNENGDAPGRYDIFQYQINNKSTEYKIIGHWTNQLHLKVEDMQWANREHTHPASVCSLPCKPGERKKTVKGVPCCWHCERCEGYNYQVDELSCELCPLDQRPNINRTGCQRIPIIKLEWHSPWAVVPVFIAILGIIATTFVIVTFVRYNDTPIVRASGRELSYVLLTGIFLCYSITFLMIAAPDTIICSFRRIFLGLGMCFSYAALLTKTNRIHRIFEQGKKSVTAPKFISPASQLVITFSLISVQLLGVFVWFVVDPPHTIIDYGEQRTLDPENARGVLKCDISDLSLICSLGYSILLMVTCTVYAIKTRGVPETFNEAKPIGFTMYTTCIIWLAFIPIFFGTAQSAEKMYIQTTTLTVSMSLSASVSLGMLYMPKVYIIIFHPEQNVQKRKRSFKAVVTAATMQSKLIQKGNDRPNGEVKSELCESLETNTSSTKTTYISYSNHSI

This assay has as its target Metabotropic glutamate receptor 8 (Rattus norvegicus) (UniProt P70579). As to the kind of experiment: rat mGluR8 modulators via GIRK flux, primary screen, cell-based, thallium flux, HTS (AID 488969). Particulars: HEK293 rat mGluR8, GIRK (G protein-gated inwardly rectifying potassium channel) thallium flux, FluoZin2; at 10 µM; stronger effect = higher value; submaximal glutamate (EC20) added with thallium.
For the molecule `COCCNc1ncnc2c1cnn2-c1ccc(Cl)cc1`, the z-score was 0.0016. For the molecule `CC(C)OC(=O)c1cccnc1SCC(=O)N(C)c1ccccc1`, the z-score is -0.698. `CCSc1nnc(NC(=O)C2(C)Cc3ccccc3C(=O)O2)s1` (stereo not drawn) showed a z-score of -0.0977. In turn, `CC(CCc1ccccc1)NC(=O)C(=O)Nc1ccccc1` (stereo not drawn) returned a z-score of -0.109. Then `CCn1c(CCn2ccnc2C)n[nH]c1=S`, with 0.253; and `CCc1ccc(CNc2ccc(N3CCN(C(C)=O)CC3)cc2)cc1`, with 0.968; and `Cc1ccc(C)c(NC(=S)NNC(=O)c2csc3c2CCC(C)C3)c1` (stereo not drawn), with 13.8 (active).

Consider `CC12CC3(C)CC(C)(C1)CC(C(=O)NC(=S)N1CCOCC1)(C2)C3`, for which the z-score was 8.61 (active). In turn, `COC(=O)c1ccc(CSc2nc3c(cnn3-c3ccccc3)c(=O)[nH]2)o1` displayed a z-score of -0.686. With `CCNC(=O)NC(=O)COC(=O)CCCSc1nc2ccccc2[nH]1` the figure was 3.23 (active). Then `O=C(NCC1CCCO1)C1CCN(S(=O)(=O)c2cccc3nonc23)CC1` (stereo not drawn), with 0.153; and `Cc1cc(N2CCN(Cc3ccccc3)CC2)n2nc(C)c(-c3ccccc3)c2n1`, with 0.0393. Then `O=C(COc1ccc(Cl)cc1Cl)NC(=O)N1CCCCC1`, with 1.09; and `CC(=O)Nc1ccc(NC(=O)CSc2ccc(C(F)(F)F)cc2[N+](=O)[O-])cc1`, with -0.252. The molecule `COc1ccc(CC(=O)NNC(=O)CSc2nnc(Cc3ccc(OC)cc3)n2-c2ccccc2)cc1` showed a z-score of -0.277.

The molecule `Cc1cc(C)n(-c2nc3ccccc3c(=O)n2OCC(N)=O)n1` gave a z-score of -0.254. The molecule `CC(C)CC(=O)NC(=S)NNC(=O)c1ccc([N+](=O)[O-])cc1` gave a z-score of 0.187. Regarding `CCOc1ccccc1N1C(=O)CC(N(O)c2ccccc2)C1=O` (stereo not drawn), the z-score was -0.0542. For the molecule `Cc1c(C#N)c2ncn(CC#N)c(=O)c2n1-c1ccccc1`, the z-score was 3.28 (active). Take `S=C(Nc1ccc(Cl)cc1)c1sc(N2CCCCC2)nc1N1CCOCC1`: the z-score turned out to be -0.435. With `COc1ccc(S(=O)(=O)N(CCc2ccccc2)CC(=O)O)cc1Cl` the figure was -0.104; with `CCOC(=S)NC(=O)c1sc2ccccc2c1Cl`, 11.1 (active); with `O=c1c2cc(Br)ccc2[nH]c(=S)n1Cc1cccnc1`, 1.87. `O=C(CCC(=O)Nc1ccccc1)NNC(=O)COc1ccccc1`: the z-score is -0.00186.

In turn, `C=C(C)C1CC=C(C)/C(=N/NC(=O)CNc2ccc(C)cc2C)C1` (stereo not drawn) had a z-score of -0.284. Then `Cc1cc(N2CCCCC2)nc2ccc(NC(=O)c3ccc(Br)o3)cc12`, with -1.58. `O=C(c1ccccc1)N(Cc1ccc(F)cc1)C1CCS(=O)(=O)C1` (stereo not drawn): the z-score is -0.0413. For the molecule `COC(=O)c1c(NS(=O)(=O)c2cccs2)sc2c1CCCC2`, the z-score was 6.32 (active).

As to `Cc1ccc([N+](=O)[O-])cc1NC(=O)c1ccc(C(C)(C)C)cc1`, the z-score was -1.53. With `Cc1cc(C(=O)COc2nncc3ccccc23)c(C)n1C` the figure was 0.0547; with `CCCC(=O)NC(=S)Nc1ccc(N2CCOCC2)c(Cl)c1`, 0.242. Regarding `CC(=O)c1ccc(Cc2ncc(C(F)(F)F)cc2Cl)s1`, the z-score came to -0.823.

In the case of `COc1cc(CNCC(C)C)c(Br)cc1OCC(=O)NCc1ccccc1`, the z-score is 0.232.

`Cc1ccccc1-c1nn[nH]n1` displayed a z-score of -0.33. For the molecule `Clc1ccc(CSc2nc3ccncc3[nH]2)cc1`, the z-score was determined as 0.673.

On to `CC1(C)C(C#N)=C(N)OC2=C1C(=O)CCC2`, for which the z-score was determined as 0.297. Then `CCOc1cc(C=O)c(Br)cc1OC1CCCC1`, with 0.0863; and `O=C(COC(=O)c1sc2ccccc2c1Cl)NC1CCCCC1`, with -0.479; and `O=C1c2ccccc2C(=O)N1Nc1ccccc1`, with 4.88 (active). With `O=c1[nH]c2cc3c(cc2cc1C(c1nnnn1C1CCCCC1)N1CCSCC1)OCCO3` (stereo not drawn) the figure was 0.278. Then `COc1cc(NC(=O)COC(=O)CNC(=O)c2ccc(Cl)cc2)c(C)cc1[N+](=O)[O-]`, with -0.644; and `CC(C)NC(=S)NC(=O)c1ccc(-c2ccccc2)cc1`, with 0.201.

In the case of `CCCCN1C2=NCCCN2c2ccccc21`, the z-score is -0.957. `Cc1cccc(C)c1-n1c(C)cc(/C=C2\NC(=O)NC2=O)c1C` yielded a z-score of -0.96. With `COc1ccc(NC(=O)C(=O)NCCC2=CCCCC2)c(OC)c1` the figure was -0.33; with `O=C(NNc1ccccc1Br)C(=O)n1ccc2ccccc21`, 2.23; with `Cc1ccc(N2C(=O)CCSC23C(=O)Nc2ccccc23)cc1` (stereo not drawn), -0.0429. On to `OCCNCCCCOc1ccc(F)cc1`, for which the z-score came to 0.17. The molecule `COc1ccc(CNC(=O)COC(=O)CCC2CCCCC2)cc1` registered a z-score of -0.328. Then `COC(=O)C1=NN(N=O)C2(CC(=O)N(c3cc(C)cc(C)c3)C2=O)C1` (stereo not drawn), with -0.194; and `CN1CCN(C(=O)Nc2cccc3ccccc23)CC1`, with 3.3 (active). Then `O=C(CN(Cc1cccs1)C(=O)CNS(=O)(=O)c1ccc(F)cc1)NCc1ccco1`, with -0.317; and `O=C1/C(=C/c2ccc(F)cc2)SC(=S)N1Nc1ncc(C(F)(F)F)cc1Cl`, with 0.426. In turn, `O=S(=O)(Cc1ccccc1Cl)CC(O)COc1ccccc1Cl` (stereo not drawn) gave a z-score of -0.273. Regarding `NC1=NC(=O)/C(=C/c2cccs2)S1`, the z-score is -0.848. Then `O=C(NC(=S)N1CCN(c2ccc(F)cc2)CC1)C12CC3CC(CC(C3)C1)C2`, with 2.89; and `O=C1CCCc2c1[nH]c1ccc(CN3CCCCC3)cc21`, with 0.129. With `Fc1cc(Br)ccc1NC(=S)Nc1ccccc1`, the z-score stood at 0.843. As to `COc1ccc(OC)c(N(CC(=O)Nc2ccc3c(c2)OCO3)S(=O)(=O)c2ccccc2)c1`, the z-score was determined as -0.348. Then `CCOC(=O)C1=NN(C(C)=O)C2(CC(=O)N(c3cccc(C)c3)C2=O)C1` (stereo not drawn), with -0.0266.

Molecule `CC(C)C(=O)Nc1cccc(NC(=O)c2ccc(Cl)cc2Cl)c1` registered a z-score of -0.304. `CCCNC(=S)N1CCC(c2nc3cc(C)c(C)cc3[nH]2)CC1` yielded a z-score of -0.228. With `CCCCCn1nc(-c2ccccc2)c2nc3ccccc3nc21` the figure was 14.9 (active); with `CCn1nc2cc(C(=O)NCCc3cccs3)ccc2c1OC`, -0.218. With `O=C1NC(=O)[C@@H]2C3c4ccccc4C=CN3[C@H](C(=O)c3cccs3)[C@H]12` (stereo partly drawn) the figure was -0.687. On to `CC(C)c1ccccc1NC(=O)COC(=O)/C=C/c1cccc([N+](=O)[O-])c1`, for which the z-score is 5.9 (active). With `Cc1c(NC(=O)C(=O)/C=C(/O)c2ccccc2)c(=O)n(-c2ccccc2)n1C` the figure was -0.309. On to `CCn1c(=NC(=O)CSC(C)=O)sc2ccccc21`, for which the z-score was 3.49 (active).

Turning to `CCCCOc1ccc(-c2nc(=S)[nH][nH]2)cc1`, the z-score was 0.294.

`CCCN1C2=NCCCN2c2ccccc21` yielded a z-score of 0.397.

`S=C(NCc1ccco1)Nc1ccc(N2CCOCC2)cc1` came in with a z-score of -0.00184.

`CCCC(=O)Nc1ccc(NC(=O)c2cccc(OC)c2)nc1` registered a z-score of 2.18. For the molecule `O=C(NCCOCCOCCNC(=O)c1cccnc1)c1cccnc1`, the z-score turned out to be 0.119. Then `Cc1cc(C)cc(N(CC(=O)O)S(=O)(=O)c2c(C)noc2C)c1`, with -0.132. On to `CC(C)(C)C(=O)NC(=S)NCCc1ccccc1`, for which the z-score is -0.0291. For `Cc1cccc(NC(=S)NNC(=O)Cc2ccccc2)c1`, the z-score was 0.0541. Then `O=C(NNC(=O)c1ccccc1-n1cccc1)c1ccc(Cl)cc1Cl`, with 0.632; and `C/C(=N/NC(=O)c1sc(NS(=O)(=O)c2ccccc2)nc1C)c1ccccc1`, with 0.345. In turn, `N#CC1(P(=O)(c2ccccc2)c2ccccc2)CC1` came in with a z-score of -0.0596. `C/C(=N\NC(=O)c1ccccc1O)c1ccc(Br)s1` had a z-score of 2.99.

With `C/C(=N\NC(=O)c1cccc(N/N=C(\C)c2ccccc2)c1)c1ccccc1`, the z-score is -0.529. For `COc1ccc2cc(C(=O)OC(C)C)sc(=O)c2c1OC`, the z-score is -0.229. With `Cc1ccccc1-c1nc(CN2CCC(C(=O)NCCCN3CC(C)CC(C)C3)CC2)c(C)o1` (stereo not drawn), the z-score stood at 2.43. For the molecule `Cc1nn(-c2ccccc2)c(C)c1/C=N/NC(=O)c1cc(-c2cccc3ccccc23)n[nH]1`, the z-score was -0.481. `CCOC(=O)c1cncc(C(=O)O)c1`: the z-score stood at 1.8. The molecule `C=CCc1cccc(/C=N/NC(=O)CCCNc2ccc(C)cc2)c1O` gave a z-score of -0.144. With `CCOc1ccccc1NC(=O)Nc1cccc(C(C)=O)c1` the figure was 3.62 (active). Then `COc1ccc(C(=O)Nc2nc3ccc4nc(C)sc4c3s2)cc1`, with -0.0988. Then `O=c1[nH]cnc2scc(-c3ccccc3)c12`, with 0.259. Turning to `CC1CCCCC1n1c(=S)[nH]c2ccccc2c1=O` (stereo not drawn), the z-score was 16.2 (active).

Regarding `COc1ccc(/C(C)=C2/SC(=S)N(CCC(=O)O)C2=O)cc1`, the z-score came to -0.343. With `O=C(NC1CS(=O)(=O)CC1NCc1ccccc1)c1ccccc1` (stereo not drawn) the figure was 0.00939; with `O=C(COC(=O)Cc1c(Cl)cccc1Cl)Nc1ccc(OC(F)(F)F)cc1`, 0.262. Then `CC(C)Oc1ccc(OCCCN2CCCCCC2)cc1`, with -0.0757; and `O=C(/C=C/c1ccc(Br)cc1)c1ccco1`, with -0.0794; and `CN1C2C=C3C(C#N)=C(N)C(C#N)(C#N)[C@@H](c4cccs4)C3C1CC2` (stereo partly drawn), with 2.54. `C=CC(=O)Nc1ccc(Br)cc1` showed a z-score of 0.0392. With `O=c1[nH]c2ccccc2n1CCC1CCCCC1` the figure was 5.05 (active); with `Cc1ccc(OCC(=O)Nc2sc3c(c2C#N)CCC3)cc1C`, -0.0369; with `Cc1cccc(NC(=O)COc2ccc(Br)cc2)n1`, -0.0989. Take `COc1ccccc1-n1nnnc1SCC(=O)NC1CCCC1`: the z-score worked out at -0.293.

Regarding `Cc1cccc(Oc2ccccc2NC(=O)c2cnccn2)c1`, the z-score was found to be -0.109. In turn, `O=C(NNC(=S)Nc1cccc(C(F)(F)F)c1)c1cccc(Cl)c1` registered a z-score of 2.97. `Nn1c(Cc2cccc3ccccc23)nnc1SCCOc1ccc(Br)cc1` showed a z-score of -0.185.

Turning to `CCC(=O)N1CCc2cc(S(=O)(=O)NCCCOC)ccc21`, the z-score was -0.216. Then `O=C1c2ccccc2OC2(C=Cc3ccccc3O2)N1Cc1ccccc1` (stereo not drawn), with 0.198; and `CCOc1ccc2c(c1)c(N=NC(=N)N)c(O)n2C`, with -0.224.

Turning to `Cc1cc(C)nc(NC(=O)CCC2CCCC2)c1`, the z-score was found to be -0.0409.

With `CCCCn1c(SCC(=O)NCc2ccco2)nc2c(sc3ccccc32)c1=O`, the z-score is -0.00992. Take `O=C(N[C@@H](Cc1ccccc1)c1nc2ccccc2[nH]1)c1cc([N+](=O)[O-])ccc1Cl`: the z-score is -0.361. With `CC(C)c1ccc(-n2cccc2/C=C2/C(=N)N3C=CSC3=NC2=O)cc1` the figure was 2.17; with `COc1cc(NC(=O)Cn2nnc(-c3ccncc3)n2)cc(OC)c1`, 0.284; with `COC(=O)c1cccc(NC(=O)CSc2nnc(COc3ccccc3)n2C)c1`, -0.736.
